# Measured values: PubChem BioAssay (NCATS)
# Records with an inconclusive call do not appear. Active and inactive are the calls of the source. Calls come from the whole dose curve; as a rule, active = well fitted inhibition curve with a large enough effect; inconclusive = small, poorly fitted or top-dose-only effect; inactive = flat fitted curve, though single readings scatter.
# System: Zika virus NS2B-NS3 protease
# Assay: Primary screen GU AMC qHTS for Zika virus inhibitors (AID 1347154); note: nearly all actives have a fitted effect of over 70% in size;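 for activity change, negative = inhibition: 0% = no-inhibitor control and -100% = no-enzyme control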
# Settings: Zika NS2B-NS3 unlinked protease, AMC fluorogenic substrate; series mostly up to 54.1 µM; activity change, negative = inhibition: at the top concentration
# Procedure, shortened: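 Fluorogenic AMC-substrate cleavage by noncovalent NS2B-NS3 protease complex (25 nM, pH 8.0 Tris buffer with Tween 20) followed for 15 minutes at room temperature (~20% conversion). Percent inhibition from ex340/em450 signal change, fitted by 4-parameter Hill equation.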
# Potency is the fitted concentration of half-maximal effect.
Structure (SMILES),"activity change, negative = inhibition",Potency
CCOC(=O)c1c(CSc2ccccc2)n(C)c2cc(Br)c(O)c(CN(C)C)c12,-4.56% (inactive),–
CCOC(=O)[C@H]1O[C@H]1C(=O)N[C@@H](CC(C)C)C(=O)NCCC(C)C,-2.43% (inactive),–
CCC(=C(CC)c1ccc(O)cc1)c1ccc(O)cc1,-11.7% (inactive),–
COc1ccc(-c2cc(=O)c3c(O)cc(O[C@@H]4O[C@H](CO[C@@H]5O[C@@H](C)[C@H](O)[C@@H](O)[C@@H]5O)[C@@H](O)[C@H](O)[C@@H]4O)cc3o2)cc1O,6.81% (inactive),–
CC(C)N(CCCNC(=O)Nc1ccc(C(C)(C)C)cc1)C[C@H]1O[C@@H](n2cc(Br)c3c(N)ncnc32)[C@H](O)[C@H]1O,-6.58% (inactive),–
Cc1nn(Cc2ccccc2Cl)c(C)c1CN(C)CC(O)COc1ccc(Cl)cc1 (centres undefined),-7.99% (inactive),–
O=C(O)C1=CO[C@@H](O[C@@H]2O[C@H](CO)[C@H](O)[C@H](O)[C@H]2O)[C@@H]2C(CO)=CC[C@H]12,8.14% (inactive),–
Oc1cc(O)cc(C=Cc2ccc(O)c(O)c2)c1,–,13.6 µM (active)
COc1ccc2c(c1)CC[C@H]1[C@@H]2CC[C@]2(C)[C@@H](NCCCCCCN3C(=O)C=CC3=O)CC[C@H]12,-1.52% (inactive),–
CCC[C@@H](NC(=O)[C@@H]1[C@H]2CCC[C@@H]2CN1C(=O)[C@@H](NC(=O)[C@@H](NC(=O)c1cnccn1)C1CCCCC1)C(C)(C)C)C(=O)C(=O)NC1CC1,-0.0698% (inactive),–
Cc1ccc(C(=O)N(CCCN)[C@@H](c2oc3cc(Cl)ccc3c(=O)c2Cc2ccccc2)C(C)C)cc1,8.8% (inactive),–
CON(C)C(=O)N1N=C(c2cc(F)ccc2F)S[C@]1(CCCN)c1ccccc1,21.6% (inactive),–
CN1CC(=O)N2C(Cc3c([nH]c4ccccc34)[C@H]2c2ccc3c(c2)OCO3)C1=O (some centres undefined),-11.5% (inactive),–
O=C1CN2Cc3c(ccc(Cl)c3Cl)N=C2N1,-0.611% (inactive),–
COc1ccc(C=CC(=O)Nc2ccccc2C(=O)O)cc1OC,-16.6% (inactive),–
CN1CCC[C@H]1CCO[C@](C)(c1ccccc1)c1ccc(Cl)cc1,5.68% (inactive),–
CC(C)[C@H](O)C(=O)N[C@@H](C)C(=O)N[C@@H]1C(=O)N(C)CCc2ccccc21,-0.141% (inactive),–
CCOC(=O)[C@@H](N)CCC(=O)N[C@@H](CSCc1ccccc1)C(=O)N[C@@H](C(=O)OCC)c1ccccc1,2.48% (inactive),–
CN(C)N=Nc1nc[nH]c1C(N)=O,5.32% (inactive),–
Cc1ccc(NC(=O)c2ccc(CN3CCN(C)CC3)cc2)cc1Nc1nc(-c2cccnc2)cs1,14.2% (inactive),–
CCC(C)SSc1ncc[nH]1 (centres undefined),-0.983% (inactive),–
CO[C@H]1O[C@@H]2O[C@@]3(C)CC[C@@H]4[C@@H](C)CC[C@@H]([C@H]1C)[C@@]24OO3,6.37% (inactive),–
Nc1nc(Cl)nc2c1ncn2[C@@H]1O[C@H](CO)[C@@H](O)[C@H]1F,6.33% (inactive),–
CO[C@H]1/C=C\O[C@@]2(C)Oc3c(C)c(O)c4c(O)c(c5c(nc6cc(C)ccn65)c4c3C2=O)NC(=O)C(C)=CC=C[C@H](C)[C@H](O)[C@@H](C)[C@@H](O)[C@@H](C)[C@H](OC(C)=O)[C@H]1C,-5.14% (inactive),–
CCNC(=O)CCCC=CC[C@@H]1[C@H](C=CC(O)CCc2ccccc2)[C@@H](O)C[C@@H]1O (some centres undefined),5.67% (inactive),–
CC[C@]1(O)C[C@H]2CN(CCC3=c4ccccc4=N[C]3[C@@](C(=O)OC)(c3cc4c(cc3OC)N(C)[C@H]3[C@@](O)(C(N)=O)[C@H](O)[C@]5(CC)C=CCN6CC[C@]43[C@@H]65)C2)C1,5.42% (inactive),–
CC1C(=O)OC2C(O)C34C5CC(C(C)(C)C)C36C(OC(=O)C6O)OC4(C(=O)O5)C12O (centres undefined),26.6% (inactive),–
Cc1cn([C@@H]2C[C@@H](O)[C@H](CO)O2)c(=O)[nH]c1=O,3.68% (inactive),–
NC(=O)c1nnn(Cc2cc(Cl)c(C(=O)c3ccc(Cl)cc3)c(Cl)c2)c1N,-9.17% (inactive),–
